About 2,000 (36%) of roughly 5,500 compounds were called active. Not shown: some 18% with an inconclusive outcome. This is one part of the list. A number with no mark means an inactive call. No stated cut-off is given here; in the data, active means normalized growth mostly below about 0.91 (no sharp cut-off); inconclusive means no clear call, values can overlap the other calls; inactive means mostly above about 0.92.
Test: chemical genetic growth profiling, strain panel (AID 1159580);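 further: tested at 20 µM; growth read once vehicle control cultures reached saturation at 30 °C; 1 = growth at the plate median or of vehicle wells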
Settings: growth OD
[1] = S. cerevisiae deletion strains, locus YAL013W, strain DEP1, stronger effect = lower value
[2] = S. cerevisiae deletion strains, locus YBR229C, strain ROT2, stronger effect = lower value
[3] = S. cerevisiae deletion strains, locus YDL101C, strain DUN1, stronger effect = lower value
[4] = S. cerevisiae deletion strains, locus YDR150W, strain NUM1, stronger effect = lower value
[5] = S. cerevisiae deletion strains, locus YEL061C, strain CIN8, stronger effect = lower value
[6] = S. cerevisiae deletion strains, locus YGR078C, strain PAC10, stronger effect = lower value
[7] = S. cerevisiae deletion strains, locus YHR030C, strain SLT2, stronger effect = lower value
[8] = S. cerevisiae deletion strains, locus YHR087W, strain rtc3, stronger effect = lower value
[9] = S. cerevisiae deletion strains, locus YJR043C, strain POL32, stronger effect = lower value
[10] = S. cerevisiae deletion strains, locus YJR075W, strain HOC1, stronger effect = lower value
[11] = S. cerevisiae deletion strains, locus YKL190W, strain CNB1, stronger effect = lower value
[12] = S. cerevisiae deletion strains, locus YLR039C, strain RIC1, stronger effect = lower value
[13] = S. cerevisiae deletion strains, locus YLR058C, strain SHM2 (second series), stronger effect = lower value
[14] = S. cerevisiae deletion strains, locus YLR085C, strain ARP6, stronger effect = lower value
[15] = S. cerevisiae deletion strains, locus YLR262C, strain YPT6, stronger effect = lower value
[16] = S. cerevisiae deletion strains, locus YML094W, strain GIM5, stronger effect = lower value
[17] = S. cerevisiae deletion strains, locus YMR219W, strain ESC1, stronger effect = lower value
[18] = S. cerevisiae deletion strains, locus YMR263W, strain SAP30, stronger effect = lower value
[19] = S. cerevisiae deletion strains, locus YMR307W, strain GAS1, stronger effect = lower value
[20] = S. cerevisiae deletion strains, locus YNL128W, strain TEP1, stronger effect = lower value
[21] = S. cerevisiae deletion strains, locus YNL153C, strain GIM3, stronger effect = lower value
[22] = S. cerevisiae deletion strains, locus YNL298W, strain CLA4 (second series), stronger effect = lower value
[23] = S. cerevisiae deletion strains, locus YNL322C, strain KRE1, stronger effect = lower value
[24] = S. cerevisiae deletion strains, locus YNR030W, strain Alg12, stronger effect = lower value
[25] = S. cerevisiae deletion strains, locus YPL055C, strain LGE1, stronger effect = lower value
[26] = S. cerevisiae deletion strains, locus YPL241C, strain CIN2, stronger effect = lower value
[27] = S. cerevisiae deletion strains, locus YPR135W, strain CTF4, stronger effect = lower value

CC(C)c1ccc(NC(=S)NC(=O)c2ccc(C(F)(F)F)cc2)cc1
normalized growth [1]: 1 | normalized growth [2]: 1.02 | normalized growth (S. cerevisiae deletion strains, locus YCL061C, strain MRC1, stronger effect = lower value): 1.01 | normalized growth [3]: 1.01 | normalized growth [4]: 1 | normalized growth [5]: 1.02 | normalized growth [6]: 1.02 | normalized growth (S. cerevisiae deletion strains, locus YGR229C, strain SMI1, stronger effect = lower value): 1.02 | normalized growth [7]: 1.1 | normalized growth [8]: 1.02 | normalized growth [9]: 1.01 | normalized growth [10]: 1 | normalized growth [11]: 1.02 | normalized growth [12]: 1.09 | normalized growth [13]: 1.02 | normalized growth [14]: 1.23 [resistant] (active) | normalized growth [15]: 1.07 | normalized growth [16]: 1.02 | normalized growth [17]: 1.01 | normalized growth [18]: 1 | normalized growth [19]: 1.3 | normalized growth [20]: 1.02 | normalized growth [21]: 0.989 | normalized growth [22]: 1.06 | normalized growth [23]: 1.01 | normalized growth [24]: 1.01 | normalized growth [25]: 0.997 | normalized growth [26]: 1.13 | normalized growth [27]: 1.09

O=C(NC(=S)Nc1ccccn1)c1ccccc1
normalized growth [1]: 0.962 | normalized growth [2]: 0.948 | normalized growth [3]: 0.942 | normalized growth (S. cerevisiae deletion strains, locus YDL134C, strain PPH21, stronger effect = lower value): 0.977 | normalized growth [4]: 0.956 | normalized growth [5]: 0.783 (active) | normalized growth [6]: 0.962 | normalized growth [7]: 0.401 (active) | normalized growth [8]: 1 | normalized growth [9]: 0.955 | normalized growth [10]: 0.988 | normalized growth [12]: 0.573 (active) | normalized growth [13]: 0.976 | normalized growth [14]: 0.428 (active) | normalized growth [15]: 0.788 (active) | normalized growth [16]: 0.777 (active) | normalized growth [17]: 0.964 | normalized growth [18]: 0.993 | normalized growth [19]: 0.476 (active) | normalized growth [21]: 0.933 | normalized growth [22]: 0.67 (active) | normalized growth [23]: 1 | normalized growth [24]: 0.8 (active) | normalized growth (S. cerevisiae deletion strains, locus YOL006C, strain TOP1, stronger effect = lower value): 0.213 (active) | normalized growth [25]: 0.825 (active) | normalized growth [26]: 0.807 (active) | normalized growth [27]: 0.552 (active)

O=C(NC(=S)NCc1ccncc1)c1ccccc1
normalized growth [1]: 1.02 | normalized growth [2]: 1.01 | normalized growth [3]: 1.01 | normalized growth [4]: 0.983 | normalized growth [5]: 1 | normalized growth [6]: 1.01 | normalized growth [7]: 1.05 | normalized growth [8]: 1 | normalized growth (S. cerevisiae deletion strains, locus YJL187C, strain SWE1, stronger effect = lower value): 0.973 | normalized growth [9]: 0.997 | normalized growth [10]: 1.03 | normalized growth [11]: 1.01 | normalized growth [12]: 0.928 | normalized growth [13]: 1 | normalized growth [14]: 0.969 | normalized growth [15]: 0.978 | normalized growth [16]: 1.01 | normalized growth [17]: 1 | normalized growth [18]: 1 | normalized growth [20]: 1.01 | normalized growth [21]: 1 | normalized growth [22]: 1.04 | normalized growth [23]: 1 | normalized growth [24]: 1.02 | normalized growth [25]: 1 | normalized growth [26]: 1.02 | normalized growth [27]: 0.929 | normalized growth (S. cerevisiae strains, strain wild type, stronger effect = lower value): 1.01

Source: PubChem BioAssay AID1159580 (chemical genetic matrix, 2015)
